MARV entry inh – blocks Marburg virus binding to or entry into cells. Marburg virus pseudotyped entry inhibition, cell reporter. Potency, µM (titrated, usually from 37.8 µM), actives largely listed as inhibitors. 300,000 tested, 1.8% active; calls by dose curve; tested in HEK293 cells
VACV mCherry inh – inhibitors of vaccinia virus infection (mCherry reporter signal); Vaccinia virus mCherry reporter infection, fluorescence; AID 720579; 310,000 tested, 0.63% active; Potency, µM (series often up to 36.5 µM), hits mostly inhibitors; calls by dose curve; tested in A549 cells; also: nearly all actives have a fitted effect of over 35% in size
Shiga toxin inh – blocks Shiga toxin action in Vero cells | Vero cells, Shiga toxin protein synthesis inhibition reporter | inhibition, % at 38.7 µM | 290,000 tested, 9.2% active; in the data active = inhibition mostly above about 28%, no sharp cut-off; inactive = mostly below about 43%
VACV Venus inh – vaccinia inhibition (Venus reporter); Potency, µM (series often up to 36.5 µM), most hits filed as inhibitors; AID 720580; Vaccinia virus Venus reporter expression, fluorescence; 330,000 tested, 0.46% active; calls by dose curve; tested in A549 cells; also: nearly all actives have a fitted effect of over 30% in size
Lassa entry inh – Lassa virus entry inhibition; Potency, µM (titrated, usually from 37.9 µM), usual class: inhibitors; Lassa virus pseudotype entry inhibition, cell reporter; 300,000 tested, 1.2% active; calls by dose curve; tested in HEK293 cells; also: nearly all actives have a fitted effect of over 50% in size
CHX counter – counter-screen hit for Shiga toxin inhibitors, cycloheximide. 300,000 tested, 12% active. cell reporter, cycloheximide protein synthesis inhibition counterscreen. AID 2314. max response, %; in the data active = max response mostly above about 13%, no sharp cut-off; inactive = mostly below about 14%; also: read at 38.3 µM for the half of the compounds with a filed dose
Each line names hits and unclear results; the compound was inactive in the other large screens. The full list was thinned out, with hits kept by preference.

COc1ccc(/C=N/Nc2cc(C)nc(-n3nc(C)cc3C)n2)cc1	MARV entry inh 16µM, VACV mCherry inh inconclusive, VACV Venus inh inconclusive, Lassa entry inh inconclusive
CCOc1ccc(NC(=S)Nc2ccc3nsnc3c2)cc1	Shiga toxin inh 57, CHX counter 33
CC(=O)c1sc(N)c(C(=O)OC(C)C)c1C	VACV Venus inh inconclusive, Lassa entry inh inconclusive, CHX counter 19 (no result: VACV mCherry inh)
O/N=C(/C[n+]1cccc(Br)c1)c1ccc2ccccc2c1	none (no result: MARV entry inh, Shiga toxin inh, Lassa entry inh, CHX counter)
CCc1ccc2nc(N3CCN(C(=O)c4ccco4)CC3)sc2c1	none (no result: MARV entry inh, Shiga toxin inh, CHX counter)
Cc1ccc(CN(C(=O)COc2ccc(C(C)(C)C)cc2)C2CCS(=O)(=O)C2)o1 (configuration not stated)	MARV entry inh inconclusive (no result: Shiga toxin inh, CHX counter)
Cc1ccc(-c2csc(N)n2)cc1	VACV mCherry inh 11µM, VACV Venus inh inconclusive (no result: Shiga toxin inh, CHX counter)
C(=N\N1CCN(Cc2ccccc2)CC1)/c1ccc(-c2ccccc2)cc1	none (no result: MARV entry inh, VACV mCherry inh, VACV Venus inh, Lassa entry inh)
Cn1cc(C(=O)NCCc2ccccc2)c(=O)c2cc(S(=O)(=O)N3CCCCC3)ccc21	none (no result: Shiga toxin inh, CHX counter)
NC(=O)C1CCN(c2oc(/C=C/c3ccc(F)cc3)nc2S(=O)(=O)c2ccccc2)CC1	none (no result: MARV entry inh, VACV mCherry inh, VACV Venus inh, Lassa entry inh)
O=C1N[C@H](Cc2ccccc2)COC(=O)[C@H](Cc2ccc(F)cc2)C/C=C\C[C@@H]1CC(=O)N(CCO)Cc1ccccc1	none (no result: MARV entry inh, Shiga toxin inh, Lassa entry inh, CHX counter)
CCCCOc1ccc(N=Nc2ccc(N)nc2N)cn1	CHX counter 18 (no result: MARV entry inh, Lassa entry inh)
CC(/C=N\NC(=O)c1ccc2c(c1)OCO2)c1ccccc1 (configuration not stated)	Shiga toxin inh 46, CHX counter 27 (no result: MARV entry inh, VACV mCherry inh, VACV Venus inh, Lassa entry inh)
COC(=O)/C=C/c1cc(O)ccc1O	none (no result: MARV entry inh, Shiga toxin inh, Lassa entry inh, CHX counter)
Cc1ccc(-c2nc(NCC3CCCO3)sc2C)cc1 (configuration not stated)	Shiga toxin inh 68.8, CHX counter 32.3 (no result: MARV entry inh, VACV mCherry inh, VACV Venus inh, Lassa entry inh)
CCN(CC)C(=O)c1cccc(-c2csc(C(C)(NC(C)=O)c3ccccc3)n2)c1 (configuration not stated)	none (no result: MARV entry inh, Shiga toxin inh, Lassa entry inh, CHX counter)
COc1ccc(C(=O)CSc2nnn(-c3cccc(NC(C)=O)c3)n2)cc1	Shiga toxin inh 73, CHX counter 52
COc1ccccc1NC(=O)Cn1cc(C(=O)c2ccncc2)c(=O)c2cc(C)ccc21	none (no result: MARV entry inh, Shiga toxin inh, CHX counter)
COC(=O)C1=NN(C(=O)c2ccc(C)cc2)C(O)(c2ccc(Cl)cc2)C1 (configuration not stated)	none
S=c1[nH]nc(Cc2ccc(Cl)cc2)n1-c1ccc2c(c1)OCCO2	none (no result: MARV entry inh, Lassa entry inh)
O=C(CCN1C(=O)S/C(=C\c2ccccc2)C1=O)N1CCCCC1	MARV entry inh inconclusive, Shiga toxin inh 75, CHX counter 27
COc1ccc(CNC(=O)Cn2c(=O)c3cccn3c3cccnc32)cc1	none (no result: MARV entry inh, Shiga toxin inh, CHX counter)
COc1cccc2c(=O)n(CC(=O)Nc3ccccc3F)ccc12	VACV mCherry inh inconclusive, Shiga toxin inh 23, VACV Venus inh inconclusive, CHX counter 27 (no result: MARV entry inh, Lassa entry inh)
O=C(Nc1ccccc1)c1cc(C2COCCN2C(=O)c2ccccn2)on1 (configuration not stated)	none (no result: MARV entry inh, Shiga toxin inh, Lassa entry inh, CHX counter)
Cc1ccc(COc2cccc(/C=N/NC(=O)c3nnn(-c4nonc4N)c3C)c2)cc1	CHX counter 15 (no result: MARV entry inh, VACV mCherry inh, VACV Venus inh, Lassa entry inh)
Cc1ccc(C(=O)NC(=S)Nc2cc(-c3nc4ccccc4s3)ccc2C)cc1	MARV entry inh inconclusive, Shiga toxin inh 117, CHX counter 65 (no result: VACV mCherry inh)
Cc1ccc(/C=N\Nc2nc3ccc(Cl)cc3[nH]2)o1	VACV mCherry inh inconclusive, Shiga toxin inh 119, VACV Venus inh inconclusive, Lassa entry inh inconclusive, CHX counter 41
O=C(Nc1ccc(N2CCOCC2)cc1)c1cccnc1	Shiga toxin inh 38, Lassa entry inh inconclusive, CHX counter 28
Nc1ccc2oc(-c3ccccc3Br)nc2c1	MARV entry inh inconclusive (no result: Shiga toxin inh, CHX counter)
COc1cc2nc(SCc3ccc(C)cc3)n3nc(CCn4nc(C)cc4C)nc3c2cc1OC	none (no result: Shiga toxin inh, CHX counter)
Cc1cc(=O)n2nc(-c3ccccc3)sc2n1	Shiga toxin inh 61, CHX counter 38 (no result: VACV mCherry inh, VACV Venus inh)
Cc1ccc(C)c(N/C(N)=N/c2nc(C)cc(C)n2)c1	MARV entry inh inconclusive
COc1ccc(CN2CCN(Cc3ccccc3)CC2)c(OC)c1	MARV entry inh 18µM
CC(C)N(c1ccccc1)c1ccc(NC(=O)CCl)cc1	none (no result: MARV entry inh, VACV mCherry inh, VACV Venus inh, Lassa entry inh)
CN(CC(=O)N1CCN(c2ccc(F)cc2)CC1)S(=O)(=O)c1ccc(F)cc1	Shiga toxin inh 33 (no result: VACV mCherry inh)

High-throughput results from PubChem.
